# Source: PubChem BioAssay (EPA / NIEHS)
# Inconclusive results are not listed. Calls of active or inactive are those of the source. How the source made its calls: active means hit-call score of the fitted dose curve at least 0.9, where 1 is the maximum; inconclusive means response in the unintended direction; inactive means score below 0.9.
# System: guinea pig Dopamine Transporter (DAT), gene 100714898
# Test: NVS_TR_gDAT: NovaScreen (NVS) Transporter Assay for guinea pig Dopamine Transporter (DAT) (AID 2283369);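 further: active compounds lower bound radioligand signal relative to DMSO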
# Procedure: NVS_TR_gDAT is a biochemical, single-readout assay that uses extracted gene-proteins from Guinea pig striatal membranes in a tissue-based cell-free assay. Measurements were taken 2 hours after chemical dosing in a 48-well plate.NVS_TR_gDAT is one of one assay component(s) measured or calculated from the NVS_TR_gDAT assay. It is designed to make measurements of radioligand binding, a form of binding reporter, as detected with scintillation counting signals by Filter-based radiodetection technology.Data from the assay component NVS_TR_gDAT was analyzed into 1 assay endpoint. This assay endpoint, NVS_TR_gDAT, was analyzed in the positive analysis fitting direction relative to DMSO as the negative control and baseline of activity. Using a type of binding reporter, loss-of-signal activity can be used to understand changes in the binding as they relate to the gene Slc6a3. Furthermore, this assay endpoint can be referred to as a primary readout, because the performed assay has only produced 1 assay endpoint. To generalize the intended target to other relatable targets, this assay endpoint is annotated to the transporter intended target family, where the subfamily is neurotransmitter transporter.
# Binding assays used specific radioligands (tritiated, iodinated) with non-radioactive competitive displacement ligands in agonist or antagonist protocols (as indicated) and various reference compounds and inhibitors to titrate specific binding to receptors and transporters. Most enzyme assays (CYPs, kinases, phosphatases, proteases, HDACs) used recombinant protein and specific substrates (fluorescence mostly, some colorimetric and radioactive) and inhibitors, followed by a biochemical separation of substrate and product. All assays for the biochemical HTS were initially run in duplicate at a single concentration (10 uM for CYP450 assays and 25 uM for all others). Assay-chemical combinations meeting a pre-defined threshold (e.g., 30% inhibition and other criteria defined below) were then run in singleton concentration-response format with maximum concentration of 20 uM for CYPs and 50 uM for all others. Each assay was run with positive and negative controls, and concurrent controls on every plate. The follow-up (secondary) screen tested active chemical-pairs in concentration series, as well as a few additional assays not tested in the primary screen, some selected negative inactives, and several cases re-run in the concentration series for confirmatory purposes.
Compound,outcome,AC50
CC(COCC(C)OC(=O)c1ccccc1)OC(=O)c1ccccc1 (stereo unspecified),inactive,
COc1ccc(OC(F)(F)F)cc1CN[C@H]1CCCN[C@H]1c1ccccc1,,11.9 µM (active)
O=C(N[C@@H](c1ccccc1)[C@@H]1CCCCN1)c1cccc(C(F)(F)F)c1Cl,,25 µM (active)
CSc1ccc(Oc2ccc(S(N)(=O)=O)cc2CN(C)C)cc1C,,7.61 µM (active)
CCCCC(CC)COP(=O)(OCC(CC)CCCC)OCC(CC)CCCC (stereo unspecified),inactive,
CN(C)CCCN1c2ccccc2Sc2ccc(Cl)cc21,,8.84 µM (active)
CCN(CC)CCOc1ccc(C(=C(Cl)c2ccccc2)c2ccccc2)cc1,,3.83 µM (active)
Cc1cc(SC2=C(O)C[C@@](CCc3ccc(N)cc3)(C(C)C)OC2=O)c(C(C)(C)C)cc1CO,inactive,
CCc1nc(N)nc(N)c1-c1ccc(Cl)cc1,,1.18 µM (active)
CN(C)C(=O)NC1(c2ccccc2)CCN(CCC[C@]2(c3ccc(Cl)c(Cl)c3)CCCN(C(=O)c3ccccc3)C2)CC1,,0.596 µM (active)
Cn1cnc2c1c(=O)[nH]c(=O)n2C,,10.5 µM (active)
